A short description of experiment [1]: compound effects on lung adenocarcinoma cell viability – A549, calcein-AM fluorescence, 48 h, basal, profiling panel (AID 1162). Also: test concentration not given here. The following applies: higher = more signal.
The nature of experiment [2]: compound effects on differentiated 3T3-L1 adipocyte viability – cell-based, 3T3-L1 adipocytes, calcein-AM fluorescence, 48 h, basal, profiling panel (AID 1163). Also: test concentration not given here. The following applies: 3T3-L1 adipocytes viability, higher = more signal.
A short description of experiment [3]: compound effects on hepatocellular carcinoma cell viability – HepG2, calcein-AM fluorescence, 48 h, basal, profiling panel (AID 1164). Also: test concentration not given here. The following applies: higher = more signal.
The nature of experiment [4]: compound effects on multiple myeloma cell viability – MM1S, calcein-AM fluorescence, 48 h, basal, profiling panel (AID 1165).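 Also: viability of MM1S multiple myeloma cells under basal unstimulated conditions; test concentration not given here.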 The following applies: higher = more signal.
Experiment [5] in a line: calcein-AM signal in unstimulated myeloma cells – cell-based, calcein-AM fluorescence, 48 h, PK04 Diversity Set, profiling panel (AID 1166).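 Also: cells grown under basal conditions without added stimulus; test concentration not given here.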 The following applies: RPMI8226 myeloma viability, higher = more signal.
The nature of experiment [6]: JC-1 mitochondrial signal, unstimulated HepG2 cells – cell-based, JC-1 fluorescence, 24 h, 100 nL compound, profiling panel (AID 1167). Also: test concentration not given here. The following applies: HepG2 mitochondrial potential, higher = more signal.
Experiment [7] in a line: JC-1 mitochondrial signal, unstimulated adipocytes – cell-based, JC-1 fluorescence, 3T3-L1 adipocytes, 24 h, 100 nL compound, profiling panel (AID 1168). Also: test concentration not given here. The following applies: JC-1 mitochondrial fluorescence, higher = more signal, called active from +8 up or from −8 down.
The nature of experiment [8]: JC-1 mitochondrial signal, unstimulated myeloma cells – cell-based, JC-1 fluorescence, RPMI8226, 24 h, 100 nL compound, profiling panel (AID 1169). Also: test concentration not given here. The following applies: JC-1 mitochondrial potential fluorescence, higher = more signal.
Experiment [9] can be described thus: JC-1 mitochondrial signal, unstimulated MM1S myeloma – cell-based, JC-1 fluorescence, 24 h, 100 nL compound, profiling panel (AID 1170). Also: test concentration not given here. The settings on record: MM1S mitochondrial potential, higher = more signal.
A short description of experiment [10]: resazurin metabolic signal in A549 cells – cell-based, resazurin fluorescence, 24 h, PK04 Diversity Set, profiling panel (AID 1171). Also: test concentration not given here. The following applies: A549 viability, higher = more signal, called active from +8 up or from −8 down.
Experiment [11] in a line: resazurin metabolic signal in HepG2 cells – cell-based, resazurin fluorescence, 24 h, PK04 Diversity Set, profiling panel (AID 1172). Also: test concentration not given here. The settings on record: HepG2 viability, higher = more signal.
A short description of experiment [12]: budding yeast growth changes without added modifier – OD600, strain BY4716, 24 h, basal condition, primary screen (AID 1173). The settings on record: S. cerevisiae BY4716 growth, OD600, 24 h; higher = more signal, called active from +8 up or from −8 down.
Experiment [13] in a line: viability profiling in MM1S myeloma cells – cell-based, resazurin fluorescence, basal, 24 h, PK04 Diversity Set, profiling panel (AID 1174). Also: test concentration not given here. The settings on record: higher = more signal, called active from +8 up or from −8 down.
The target in experiment [14] is Dihydroorotate dehydrogenase (quinone), mitochondrial (Plasmodium falciparum (isolate 3D7)) (UniProt Q08210). The experiment can be described thus: inhibition of P. falciparum DHODH – biochemical, C-terminal His tag, absorbance 600 nm, primary screen (AID 1175).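 Also: recombinant parasite enzyme with a five histidine tag at its C terminus; test concentration not given here.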 The following applies: PfDHODH enzyme, DCIP absorbance 600 nm; higher = more signal, called active from +8 up or from −8 down.

A short description of experiment [15]: inhibition of PAO1 biofilm formation – strain PAO1, LB-PBS medium, absorbance 600 nm, primary screen (AID 1176). Also: test concentration not given here. The settings on record: P. aeruginosa PAO1 growth/biofilm, A600, 12 h; higher = more signal.
Experiment [16] is described as follows: growth modulation of vineyard yeast isolate – strain RM11-1a, OD600, basal, 24 h, primary screen (AID 1177).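 Also: cultures grown under basal conditions with no added stressor; test concentration not given here.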 The following applies: S. cerevisiae RM11-1a growth, OD600, 24 h; higher = more signal, called active from +8 up or from −8 down.
A short description of experiment [17]: growth of efflux-deficient E. coli DRC39 – strain DRC39, OD650, 24 h, E. coli filamentation inducers, primary screen (AID 1178).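 Also: growth measured as culture turbidity by optical density at 650 nm; test concentration not given here.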 The settings on record: E. coli DRC39 acrAB, higher = more signal, called active from +8 up or from −8 down.
Experiment [18] is described as follows: growth of efflux-deficient E. coli DRC39 – strain DRC39, OD650, 48 h, E. coli filamentation inducers, primary screen (AID 1179).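 Also: screen aims at cell division blockers that make cells filament.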 The following applies: E. coli DRC39 delta-acrAB growth, higher = more signal, called active from +8 up or from −8 down.
Experiment [19] is described as follows: viability profiling in RPMI8226 myeloma cells – cell-based, resazurin fluorescence, basal, 24 h, PK04 Diversity Set, profiling panel (AID 1180).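 Also: RPMI8826 multiple myeloma cell line at 5000 cells per well; test concentration not given here.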 The following applies: higher = more signal.
The target of experiment [20] is E3 ubiquitin-protein ligase XIAP (Homo sapiens) (UniProt P98170). The experiment can be described thus: small molecules binding XIAP protein – biophysical, small-molecule microarray, fluorescence 635 nm, primary screen (AID 1181).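 Also: score merges 667 nm emission and signal to noise over triplicate slides.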 The following applies: higher = more signal.

Active and inactive are the calls of the source. Unless noted, no rule for the calls is given here.

Dihydroorotate dehydrogenase (quinone), mitochondrial (Plasmodium falciparum (isolate 3D7)), sequence (Q08210 whole entry, looked up): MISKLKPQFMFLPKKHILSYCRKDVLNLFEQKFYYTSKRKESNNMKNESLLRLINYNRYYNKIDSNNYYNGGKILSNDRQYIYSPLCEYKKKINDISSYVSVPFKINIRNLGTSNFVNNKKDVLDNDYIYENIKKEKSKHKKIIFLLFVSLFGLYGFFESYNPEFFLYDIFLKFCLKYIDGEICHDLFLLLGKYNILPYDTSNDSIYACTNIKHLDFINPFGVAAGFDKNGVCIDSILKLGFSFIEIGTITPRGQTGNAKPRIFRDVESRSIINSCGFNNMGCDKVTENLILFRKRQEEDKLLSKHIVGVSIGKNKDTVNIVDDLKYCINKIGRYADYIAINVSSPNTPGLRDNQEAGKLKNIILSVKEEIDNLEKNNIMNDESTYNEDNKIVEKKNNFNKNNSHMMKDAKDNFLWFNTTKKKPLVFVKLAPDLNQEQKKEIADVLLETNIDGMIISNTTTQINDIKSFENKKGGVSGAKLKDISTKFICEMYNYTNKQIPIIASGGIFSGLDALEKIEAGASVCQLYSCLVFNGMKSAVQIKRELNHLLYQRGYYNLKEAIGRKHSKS
E3 ubiquitin-protein ligase XIAP (Homo sapiens), sequence (P98170 whole entry, looked up): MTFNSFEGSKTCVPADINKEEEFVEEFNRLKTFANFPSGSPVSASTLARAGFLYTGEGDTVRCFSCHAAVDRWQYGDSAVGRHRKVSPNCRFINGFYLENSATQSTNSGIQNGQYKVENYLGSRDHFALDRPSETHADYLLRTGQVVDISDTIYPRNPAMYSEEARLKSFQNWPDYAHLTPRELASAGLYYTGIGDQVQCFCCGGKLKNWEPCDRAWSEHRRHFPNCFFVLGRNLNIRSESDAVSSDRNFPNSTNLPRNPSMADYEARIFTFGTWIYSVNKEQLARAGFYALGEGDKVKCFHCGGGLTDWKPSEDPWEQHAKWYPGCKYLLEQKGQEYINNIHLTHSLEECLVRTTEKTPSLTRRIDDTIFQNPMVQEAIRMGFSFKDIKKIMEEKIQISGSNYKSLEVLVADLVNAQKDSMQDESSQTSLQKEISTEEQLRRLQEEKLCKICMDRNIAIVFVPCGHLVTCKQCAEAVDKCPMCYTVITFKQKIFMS

For `CC(C)(C)OC(=O)CC[C@]1(C(=O)NCc2ccccc2)N=C(c2ccc(OCCCO)cc2)O[C@H]1c1ccccc1CN=[N+]=[N-]`, the z-score in experiment [1] is 0.858; in [2], -0.0665; in [3], 2.17; in [4], -0.863; in [5] it was 0.213; in experiment [6] it was 1.17. Also, the z-score in [7] was 0.0993 (inactive); in experiment [8], -0.518; in [9], -0.773; in [10], -0.768 (inactive); in experiment [11], -1.08; in experiment [12], 0.103 (inactive). The z-score was -1.49 (inactive) in experiment [13]; 0.702 (inactive) in experiment [15]; 0.53 (inactive) in [16]; 0.414 (inactive) in [17]; 0.391 (inactive) in [18]; -0.551 in experiment [19]. The composite z-score is 0.281 (inactive) in [14] and 0.0942 in experiment [20].
Regarding `CCOC(=O)C[C@H]1[C@H](OC(=O)Cc2ccc3c(c2)OCO3)[C@@H](NC(=O)CC(C)C)c2cc(OCCCO)ccc2N1C(=O)Cc1ccc(OC)cc1`, the z-score in experiment [1] is 0.777; in experiment [2], 0.413; in [3], 1.63; in [4], -0.322; in experiment [5] it was 0.791; in [6], 3.73. Further, the z-score in [7] was 0.31 (inactive); in experiment [8], 0.139; in experiment [9], -0.19; in [10] it was -0.581 (inactive); in experiment [11], -0.334; in [12] it was -0.252 (inactive). Also, the z-score in experiment [13] was -0.0151 (inactive); in [15], 0.101 (inactive); in experiment [16] it was -1.73 (inactive); in experiment [17] it was 0.287 (inactive); in experiment [18], 0.629 (inactive); in [19], 0.2. For the same compound, the composite z-score in experiment [14] is -1.26 (inactive); in [20], -0.0622.
For the compound `COc1cc(OC)c(C(O)C2C=CC3C(=O)N(c4ccccc4)C(=O)C3N2Nc2ccccc2)cc1Br` (stereo not given), the z-score in experiment [1] was 1.84; in experiment [2], -1.48; in experiment [3] it was 0.0936; in experiment [4] it was 0.251; in [5], -0.562; in experiment [6] it was -2.11. Also, the z-score was -0.602 (inactive) in experiment [7]; 0.292 in experiment [8]; -0.761 in [9]; 0.439 (inactive) in experiment [10]; 0.222 in experiment [11]; -11 (active) in experiment [12]. Besides, the z-score is -1.14 (inactive) in experiment [13]; 0.475 (inactive) in experiment [15]; 0.378 (inactive) in [16]; -1.05 (inactive) in experiment [17]; -0.163 (inactive) in [18]; -1.52 in experiment [19]. The composite z-score was 0.593 (inactive) in [14] and 0.0967 in experiment [20].
Consider `COC(=O)c1c(CC[C@@H](CO)NC(=O)N2CCC[C@H]2Cn2cc(Cc3ccccc3)nn2)oc(C(C)=O)c1C(=O)OC`, for which the z-score in experiment [1] is -0.105; in experiment [2], -0.25; in [3], -0.904; in experiment [4] it was 0.823; in [5], -1.41; in experiment [6], -0.123. For the same compound, the z-score in experiment [7] was -0.0157 (inactive); in experiment [8], 0.127; in experiment [9] it was -0.236; in experiment [10], 0.435 (inactive); in [11], 0.448; in experiment [12] it was -1.36 (inactive). In addition, the z-score was -0.362 (inactive) in experiment [13]; -1.27 (inactive) in experiment [15]; -0.245 (inactive) in experiment [16]; 0.745 (inactive) in experiment [17]; 0.312 (inactive) in experiment [18]; -0.394 in experiment [19]. Besides, the composite z-score in experiment [14] was -0.378 (inactive); in experiment [20] it was 0.

The record behind these values is PubChem BioAssay.
